Only some compounds are listed: those with a hit (about 7.8% of all), similar ones and a draw of the others.
Lassa entry inh – blocks Lassa virus binding to or entry into cells | Lassa virus pseudotype entry inhibition, cell reporter | Potency, µM (series often up to 37.9 µM), inactives show at the highest dose activity change, negative = inhibition, actives largely listed as inhibitors | 300,000 tested, 1.2% active; calls by dose curve; tested in HEK293 cells; note: potency is the fitted concentration of half-maximal effect; nearly all actives have a fitted effect of over 50% in size
HCV inhibitor – inhibitors of hepatitis C virus infection. Huh7.5.1 HCVcc-Cre infection, luciferase reporter, 44 h. Potency, µM (doses to about 41.8 µM), for inactives: at the highest dose activity change, negative = inhibition, most hits filed as inhibitors. 340,000 tested, 3.4% active; active = well fitted inhibition curve with a large enough effect; inconclusive = small, poorly fitted or top-dose-only effect, or another doubt; inactive = no such curve, though single readings can be large or run the other way; note: potency is the fitted concentration of half-maximal effect
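Infectious HCV cell culture screen: compound-treated cells (1,000/well, pre-plated 4 h) are infected with HCVcc-Cre at roughly 0.5 moi and grown 44 h. Infection is quantified by luciferase signal after 15 min substrate incubation at room temperature.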
Marburg entry inh – inhibitors of Marburg virus binding or cell entry | Potency, µM (highest dose often 37.8 µM), for the others: at the highest dose activity change, negative = inhibition, actives largely listed as inhibitors | 300,000 tested, 1.8% active | Marburg virus pseudotyped entry inhibition, cell reporter | AID 540276; calls by dose curve; tested in HEK293 cells; note: potency is the fitted concentration of half-maximal effect
Vaccinia mCherry – vaccinia inhibition (mCherry reporter). Vaccinia virus mCherry reporter infection, fluorescence. Potency, µM (top dose mostly 36.5 µM), for the others: at the highest dose activity change, negative = inhibition, actives largely listed as inhibitors. 310,000 tested, 0.63% active. AID 720579; calls by dose curve; tested in A549 cells; note: potency is the fitted concentration of half-maximal effect; nearly all actives have a fitted effect of over 35% in size
Vaccinia Venus – inhibitors of vaccinia virus (Venus reporter); 330,000 tested, 0.46% active; Potency, µM (doses to about 36.5 µM), without a hit: at the highest dose activity change, negative = inhibition, usual class: inhibitors; Vaccinia virus Venus reporter expression, fluorescence; calls by dose curve; tested in A549 cells; note: potency is the fitted concentration of half-maximal effect; nearly all actives have a fitted effect of over 30% in size
HCMV inh – human cytomegalovirus inhibition; activity change, negative = inhibition, % at 57.5 µM; 410,000 tested, 4.5% active; HFF cells, HCMV-luciferase reporter, 72 h; stronger effect = lower value; in the data active = activity change below about -60%; inconclusive = no clear call, values can overlap the other calls; inactive = above about -39%
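Luciferase read-out from HCMV-luciferase-infected HFFs (MOI 1 PFU/cell) 72 h post infection at 37C; compounds added after 16 h cell attachment; activity normalized between buffer-only basal and Salinomycin (10uM) inhibitor controls.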
The depositor's hits bear a star; i = inactive; ? = inconclusive; / = no result given; [ ] = dose if it differs, or a comment. % is set by controls: 0 for no effect and ±100 for the full control effect.

SMILES	Lassa entry inh	HCV inhibitor	Marburg entry inh	Vaccinia mCherry	Vaccinia Venus	HCMV inh
CCOC(=O)c1c(-c2ccccc2)csc1NC(=O)/C(C#N)=C/c1ccc(OC)c(OC)c1	10%	-2%	-10%	-14%	0%	28
Cc1nc(-c2ccc(NC(=O)c3ccccc3)cc2)cs1	/	11µM*	/	/	/	?
COc1ccc(OC)c(CN2CCOc3ccc(CN4CCC(O)(c5cccnc5)CC4)cc3C2)c1	/	/	/	-14%	4%	/
N#C/C(=C\c1ccc(Cl)cc1)c1nc(-c2cc3c(ccc4ccccc43)oc2=O)cs1	-20%[46.1 µM]	/	/	-3%	-1%	-2
Brc1ccc(-c2csc(Nc3nc(-c4ccc(Br)cc4)cs3)n2)cc1	-12%[46.1 µM]	-29%	-18%[46.1 µM]	?	-10%	-87*
CCOc1ccc(CNC(=O)COc2cc(=O)n(C)c3ccccc23)cc1	-16%[46.1 µM]	/	?	5%	5%	4
CCCOc1ccc(CSC(=N)N)cc1C(=O)OC	-13%	-24%	-16%	-3%	-20%	24
NC(=O)c1ccccc1N/C=C/C(=O)c1ccc(F)cc1	/	-20%	5%	?	-23%	43
CSc1ccc(-c2nnn(CC(=O)Nc3sc4c(c3C#N)CCC(C(C)(C)C)C4)n2)cc1 (stereo not given)	5%[46.1 µM]	/	-2%[46.1 µM]	-13%	-6%	-2
Cc1cccc(Nc2nc(N)c([N+](=O)[O-])c(N3CCOCC3)n2)c1	-2%	-12%	5.6µM*	?	-29%	21
C[n+]1ccc(/C=C/c2cc[n+](C)c3ccccc23)c2ccccc21	/	/	/	?	10µM*	/
Cc1ccc(Cl)cc1N1CCN(C(=O)c2noc(C)c2[N+](=O)[O-])CC1	/	10µM*	/	/	/	-105*
CCOc1ccccc1NC(=O)c1ccc2ccccc2c1	-4%[46.1 µM]	10µM*	-8%[46.1 µM]	-11%	-3%	148
CNc1c(Cl)cc(/C=C2\C=Cc3ccccc32)cc1Cl	/	/	/	31%	-3%	/
COc1ccc(C)cc1NC(=O)Nc1nnc(N2CCCCC2)s1	-12%[46.1 µM]	/	-12%[46.1 µM]	-8%	-21%	10
Cc1ccc(-c2nc3ccc(Cl)cn3c2Nc2ccc3c(c2)OCCO3)s1	19%[46.1 µM]	/	?	-1%	4%	97
CCc1ccc(OCC(=O)N(Cc2ccco2)Cc2ccco2)cc1	11%[46.1 µM]	/	-8%[46.1 µM]	-6%	-12%	-3
N#C/C(=N\Nc1cccc(C(F)(F)F)c1)C(=O)c1ccsc1	/	?	/	/	/	-97*
COc1cccc(Oc2ccc(N)cn2)c1	13%	?	26%	-4%	5%	11
CC(=O)Nc1ccc(NC(=O)Cn2c(=O)n(-c3ccccc3)c(=O)c3oc4ccccc4c32)cc1	-1%	-2%	?	3%	-10%	0
COc1ccc(NC(=S)NNc2ccc([N+](=O)[O-])cc2S(=O)(=O)Nc2ccc(C)cc2C)cc1	?	14µM*	?	-23%	-30%	-66*
Cc1ccc(CSCCNC(=O)C2CCN(S(=O)(=O)Cc3ccccc3)CC2)cc1	?	/	?	-3%	-4%	3
CCOC(=O)N1CCC(NC(=O)CSCc2nc(-c3ccc(C)cc3)oc2C)CC1	/	?	/	/	/	-63*
CC(CCN1CCCc2nc(C)c(C)cc21)=NO[C@H](C)CN1CCCc2nc(C)c(C)cc21	/	/	-41%[14.2 µM]	/	/	/
Cc1cccc(CCNC(=O)c2cc(S(=O)(=O)N3CCCC3)cn2C)c1	/	8.9µM*	/	i	-13%	2
SMILES	Lassa entry inh	HCV inhibitor	Marburg entry inh	Vaccinia mCherry	Vaccinia Venus	HCMV inh
CCOC(=O)c1cnc(NCc2ccc(OC)cc2OC)c2ccccc12	-15%[46.1 µM]	/	/	-1%[7.34 µM]	-5%[7.34 µM]	2
CCOC(=O)c1c(NC(C)=O)c2c3c(sc2n1Cc1nc(-c2ccccc2Cl)oc1C)CCCC3	/	/	-1%[46.1 µM]	-13%	-16%	-20
NC(=O)N/N=C/c1ccccc1OC(=O)c1cc2ccccc2oc1=O	/	5%	/	/	/	-16
Cc1cc(C)nc(NC(=NCCc2c[nH]c3ccccc23)NC(=O)Nc2ccc(Cl)cc2)n1	-2%	11µM*	?	?	?	?
COc1cccc(CN2CCN(S(=O)(=O)c3ccc(NC(C)=O)cc3)CC2)c1OC	/	?	-12%[46.1 µM]	-20%	-7%	16
[O-][n+]1cccc2c(Br)cc(Br)c(O)c21	12%[46.1 µM]	-2%	11%[46.1 µM]	i	-9%	-84*
O=C(Nc1ccc2nc(SCCOc3ccccc3Cl)sc2c1)c1cccs1	-6%[46.1 µM]	/	2%[46.1 µM]	-8%[7.34 µM]	-5%[7.34 µM]	-88*
CCCOc1ccc(/C=N/Nc2cc(N3CCOCC3)ncn2)c(O)c1	/	?	/	/	/	-101*
COc1cccc(N2CCN(C(=O)CC(NC(=O)c3ccccc3)c3ccccc3)CC2)c1 (stereo not given)	13%	-4%	-20%	-20%	-9%	-26
Nc1nc(-c2ccccc2)c(N=Nc2ccccc2Cl)s1	-15%	11µM*	?	-28%	?	44
Cc1nc(-c2ccc(C)c(S(=O)(=O)N3CCC(C(=O)Nc4ccc(Cl)cc4)CC3)c2)no1	?	/	/	-22%	?	-75*
COc1ccccc1N1CCN(Cc2nc(N)nc(Nc3ccc(C)c(Cl)c3)n2)CC1	?	11µM*	-41%	?	?	-17
O=C(Nc1ccccc1)c1cc(C2COCCN2C(=O)c2cccs2)on1 (stereo not given)	/	/	/	-9%	-7%	-85*
CCOC(=O)C1CCCN(C(=O)c2nn(-c3ccc(C)cc3)c(=O)n(C)c2=O)C1 (stereo not given)	4%[46.1 µM]	/	/	0%	-5%	7
O=C(Nc1cc(S(=O)(=O)N2CCCCC2)ccc1O)c1ccccc1NS(=O)(=O)c1ccc(F)cc1	?	18%	-18%[46.1 µM]	-7%	-3%	5
Cn1c(=O)c2c(nc(N3CCOCC3)n2Cc2ccccc2F)n(C)c1=O	-1%[46.1 µM]	/	-3%[46.1 µM]	-4%	-5%	-104*
FC(F)Oc1ccc(/C=N/n2c(Cc3ccc(Br)cc3)n[nH]c2=S)cc1	5µM*	-6%	-2%[46.1 µM]	-1%	-6%	-28
COc1cccc(Oc2cn[nH]c2-c2ccc(OC)cc2O)c1	?	11µM*	?	?	?	-7
CC(=O)Nc1ccc(NC(=O)c2sc3nc4n(c(=O)c3c2C)CCCCC4)cc1	?	?	-20%	/	/	-82*
COc1ccc(C(=O)Nc2ccccc2-c2nc3ccccc3s2)c(OC)c1	-10%[46.1 µM]	/	/	-17%	-20%	-8

Screening results: PubChem BioAssay, National Center for Advancing Translational Sciences (NCATS)
